# Values joined by “and” are separate entries in the source; they are usually repeats but may differ in a detail not shown here. Equal entries are not always repeated. This is part of a sample that, as a whole, favours compounds with a hit. Of some 83,000 tested, about 20% had one in any assay.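 Treatment: one concentration, 48 hours, 96-well format. Scoring: percent growth, with anything below 10 considered active.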 Active and inactive are the calls of the source.
# Test system: MCF7 breast
# Experiment: NCI-60 one-dose screen, 48 h (100 = growth as untreated, 0 = no growth, -100 = all killed)
# Settings: 10 µM unless noted
row,SMILES,growth
1,COC(=O)C(=O)C(C(=O)C(=O)Nc1ccccc1C(=O)OC)c1nc2ccc(C(=O)c3ccccc3)cc2[nH]c1=O (stereo not given),58.7% [100 µM] (inactive) and 7.77% [100 µM] (active)
2,O=C1C=C(Nc2ccc(S(=O)(=O)Nc3nccs3)cc2)c2ccccc2C1=O,-89% [100 µM] (active) and -74.5% [100 µM] (active)
3,CC(C)(C)c1cc(C2COC(=O)COCC(=O)OCCOCCOCCO2)cc(C(C)(C)C)c1O (stereo not given),64.9% [100 µM] (inactive) and 75.7% [100 µM] (inactive)
4,NNC1=N/C(=C\c2ccco2)C(Cl)=N1,16.5% [100 µM] (inactive) and -15.6% [100 µM] (active)
5,Cc1cc(-c2nc3ccccc3s2)ccc1N,27.4% [100 µM] (inactive) and 5.42% [100 µM] (active)
6,O=c1c(-c2ccc3c(c2)OCO3)coc2c3c(ccc12)OCO3,-45% [100 µM] (active) and -62.5% [100 µM] (active)
7,CC(C)C1OC23CCCCC2C(C#N)(C#N)C1(C#N)C(=N)O3 (stereo not given),-20.4% [100 µM] (active)
8,N#C/C(=C\c1ccccc1)C(=O)Nc1nnc(-c2ccccc2)o1,33.4% [100 µM] (inactive) and 3.23% [100 µM] (active)
9,CC#CC#C/C=C1\C=CC2(OC=CC2OC(C)=O)O1 (stereo not given),-91.4% [100 µM] (active) and -48.8% [100 µM] (active)
10,CC(=O)OCC1=C(C)C[C@H]([C@@H](COC(C)=O)C2CCC3C4C[C@H]5O[C@]56CC=CC(=O)[C@]6(C)C4CC[C@@]32C)OC1=O (stereo not given in full),-69.8% [50 µM] (active) and -84.4% [50 µM] (active)
11,CC(=O)c1cc2c(s1)C(=O)c1ccsc1C2=O,-62.9% [100 µM] (active) and -100% [100 µM] (active)
12,CC(=O)O[C@@H]1C[C@@]2(C)[C@@H]3CC=C4[C@@H](C[C@H](O)C(=O)C4(C)C)[C@]3(C)C(=O)C[C@]2(C)[C@H]1[C@@](C)(O)C(=O)/C=C/C(C)(C)OC(C)=O,-52.5% [100 µM] (active) and -100% [100 µM] (active)
13,C#CCn1c2c(c3ccccc3c1=O)C(=O)c1ccccc1-2,11.6% [100 µM] (inactive) and 10.4% [100 µM] (inactive)
14,CC(=O)Nc1c(C)cc2c(nc3n2CCC3OC(C)=O)c1[N+](=O)[O-] (stereo not given),105% [100 µM] (inactive) and 101% [100 µM] (inactive)
15,Nc1cc2c3c(cccc3c1)C(=O)N(c1ccc(OCCN3CCCC3)cc1)C2=O,-78.2% [100 µM] (active) and -100% [100 µM] (active)
16,O=C(CCc1ccccc1)On1c(-c2ccccc2)nc2ccccc2c1=S,-34.4% [100 µM] (active) and -60.1% [100 µM] (active)
17,CC(=O)c1cc2c(s1)C(=O)c1sccc1C2=O,-67.2% [100 µM] (active) and -100% [100 µM] (active)
18,CCCCCCCCCc1cc(=O)c2c(O)cc(O)cc2o1,-86.1% [100 µM] (active) and -45.1% [100 µM] (active)
19,C=C1CC(O)C2C(=C)C(=O)OC2C2C(C)C(=O)CC12 (stereo not given),-76.9% [100 µM] (active) and -61.7% [100 µM] (active)
20,N#CC1=C(N)OC(c2cccc([N+](=O)[O-])c2)C1(C#N)C#N (stereo not given),-9.78% [100 µM] (active) and -88.5% [100 µM] (active)

row,SMILES,growth
1,Cc1ccc(/C=N/Nc2cc(C)c3ccccc3n2)s1,-80.7% [100 µM] (active) and -40.2% [100 µM] (active)
2,CC(=O)NC(CS/N=N/c1nc[nH]c1C(N)=O)C(=O)O (stereo not given),28.2% [100 µM] (inactive) and 6.86% [100 µM] (active)
3,COc1ccc2c3c(c(=O)n(C)c2c1OC)C=CC(C)(C)O3,4.77% [100 µM] (active) and 0.153% [100 µM] (active)
4,Cc1cc(N2CCCC2)c([N+](=O)[O-])cc1[N+](=O)[O-],65.2% [100 µM] (inactive) and 89% [100 µM] (inactive)
5,CC(C)=CCC/C(C)=C/CC/C(C)=C/CC/C(C)=C/C=C/C=C(\C)CC/C=C(\C)CC/C=C(\C)CCC=C(C)C,74.5% [100 µM] (inactive) and 28.2% [100 µM] (inactive)
6,CCOC(=O)/C(C#N)=C(/NNc1ccccc1)c1ccncc1C(=O)O,28.2% [100 µM] (inactive) and 39.1% [100 µM] (inactive)
7,CCOc1cc2c(cc1O)/C(=N\N)C[C@@H]1[C@@H]2CC[C@]2(C)[C@@H](O)CC[C@@H]12,20.2% [100 µM] (inactive) and -66.9% [100 µM] (active)
8,CCOC(=O)C1(C#N)C(=O)c2cc[n+](CC[n+]3ccc4c(c3)C(=O)C(C#N)(C(=O)OCC)C4=O)cc2C1=O (stereo not given),88.7% [100 µM] (inactive) and 89.4% [100 µM] (inactive)
9,COc1c2c(c(OC)c3c1c(=O)c1ccccc1n3C)OCO2,9.09% [100 µM] (active)
10,Cc1cc2c3c(nc4ccccc42)C(=O)c2cccnc2-c3n1,-74.8% [100 µM] (active) and -100% [100 µM] (active)
11,Cc1ccnc2[nH]c(-c3ccc(F)cc3)cc(=O)c12,22.1% [100 µM] (inactive) and 5.04% [100 µM] (active)
12,O=C1c2c(O)ccc(O)c2C(=O)c2c(NCCNC(=O)C(O)C(O)C(O)C(O)CO)ccc(NCCNC(=O)C(O)C(O)C(O)C(O)CO)c21 (stereo not given),-95.5% [100 µM] (active) and -100% [100 µM] (active)
13,CC12CCC3c4cc(Br)c(O)c(Br)c4CCC3C1CCC2O (stereo not given),5.35% [100 µM] (active) and -48.4% [100 µM] (active)
14,CC(=O)OC(=C(C#N)C#N)c1nccnc1C(C)=O,106% [20 µM] (inactive) and 75.4% [20 µM] (inactive)
15,CC(C)(C)N/N=C(\C(=O)Nc1ccc([N+](=O)[O-])cc1[N+](=O)[O-])c1nc2ccc([N+](=O)[O-])cc2[nH]c1=O,56.5% [100 µM] (inactive) and 7.04% [100 µM] (active)
16,CC(=O)c1cc2c(s1)C(=O)c1scc(C(C)=O)c1C2=O,-68.6% [100 µM] (active) and -79.8% [100 µM] (active)
17,CC(=O)Oc1ccc2ccc(=O)oc2c1OC(C)=O,-69.1% [100 µM] (active) and -65% [100 µM] (active)
18,CC(O)c1cc2c(s1)C(=O)c1c(C(C)O)csc1C2=O (stereo not given),-78.4% [100 µM] (active) and -81.9% [100 µM] (active)
19,CC(C)=CCC/C(C)=C/CC/C(C)=C/CSc1ccc(Cl)cc1C(=O)O,-52.6% [100 µM] (active) and 17.2% [100 µM] (inactive)
20,N#CC12COC3(CCCCC3C1(C#N)C#N)OC2=N (stereo not given),-25.8% [100 µM] (active)
